From PubChem BioAssay (NCI)
About 79,000 compounds went through this panel and 15% of them were active in at least one assay; those are over-represented in the sample as a whole. Rule as the data show it: active = growth inhibition above about 70%; inactive = the rest. Where a SMILES comes first, the peptide text is derived from it. The star is where a group is joined. ONp = O=[N+]([O-])c1ccc(O*)cc1; Tos = Cc1ccc(S(=O)(=O)*)cc1

How the values were obtained:
[1] = NCI Yeast Anticancer Drug Screen. Data for the rad50 strain (AID 155);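 also: 0% = growth of vehicle-only cultures of the same strain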; details: S. cerevisiae rad50 strain growth inhibition; at 50.0 µM; hits give high values
In short: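 DNA repair mutant yeast, compound exposure, growth read-out; inhibition is taken relative to vehicle.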

[2] = NCI Yeast Anticancer Drug Screen. Data for the mec2-1 strain (AID 157); details: S. cerevisiae mec2-1 strain, at 50.0 µM, hits give high values
In short: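 Readout is yeast growth inhibition, normalised to vehicle-treated controls, in the mec2-1 strain exposed to compound.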

[3] = NCI Yeast Anticancer Drug Screen. Data for the sgs1 mgt1 strain (AID 161);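 also: 0% = growth of cultures given vehicle only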; details: S. cerevisiae sgs1 mgt1 strain, at 50.0 µM, hits give high values
In short: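 Yeast cells carrying a defined DNA-repair defect were exposed to test compounds. Growth inhibition was measured relative to vehicle-treated controls.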

[4] = NCI Yeast Anticancer Drug Screen. Data for the cln2 rad14 strain (AID 165);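 also: 0% = growth equal to vehicle treated cultures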; details: S. cerevisiae cln2 rad14 strain, at 50.0 µM, hits give high values
In short: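 Relative to vehicle controls, growth inhibition of compound-treated cln2 rad14 yeast was recorded.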

[5] = NCI Yeast Anticancer Drug Screen. Data for the bub3 strain (AID 167); details: S. cerevisiae bub3 mutant strain, at 50.0 µM, hits give high values
In short: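 In this screen, a yeast mutant lacking normal mitotic checkpoint function is challenged with compound. Relative growth versus vehicle gives the inhibition value.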

[6] = NCI Yeast Anticancer Drug Screen. Data for the mlh1 rad18 strain (AID 175); details: S. cerevisiae mlh1 rad18 strain growth inhibition; at 50.0 µM; hits give high values
In short: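 Test agents were incubated with a yeast strain of defined genotype (DNA damage repair defect). Inhibition of growth was derived by comparison with vehicle-exposed cultures.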

Measured: growth inhibition

O=C(CCCCCCCCC(=O)NO)NO
inactive: [1] -10.8% | [2] 0.45% | [3] -2.9% | [4] 4% | [5] -2.95% | [6] -2.5%

O=C(O)c1ccc2c(c1)S(=O)(=O)c1ccccc1C2=O
inactive: [1] 14.1% | [2] 17.5% | [3] -3.8% | [4] 9.6% | [5] 23.9% | [6] 17.1%

COc1ccc(CC(C)SC(CC(=O)O)C(=O)O)cc1 (stereo not drawn)
inactive: [1] 3.45% | [2] -1% | [3] 16.4% | [4] -37.9% | [5] 7.95% | [6] -8.2%

CCOC(=O)c1[nH]n(-c2ccccc2)c(=O)c1C=NC(C)=S
inactive: [1] -32.2% | [2] -25.6% | [3] -16.6% | [4] 7.1% | [5] -12% | [6] -18.9%

COc1cccc(C(=O)NCCNCCNC(=O)c2cccc(OC)c2OC)c1OC
inactive: [1] -0.8% | [2] 0.7% | [3] -3.95% | [4] -6.6% | [5] -1.75% | [6] -2.35%

NC(N)=NCCCC(O)C(=O)O (stereo not drawn)
inactive: [1] -10.6% | [2] -11.8% | [3] -6.85% | [4] -2.95% | [5] 2.25% | [6] 0.85%

CCOC(=O)c1ccc(NC(=O)/C=C/c2ccccc2)cc1
inactive: [1] -4.55% | [2] 11.4% | [3] 17.4% | [4] -24.3% | [5] 30.1% | [6] 6.3%

O=C(O)C(CNCc1ccccc1)(c1ccccc1)c1ccccc1
inactive: [1] 5.55% | [2] -9.25% | [3] 10.3% | [4] 4.9% | [5] 1.3% | [6] 12.7%

CCCCCCCCCCCCCCCCCCOCCCCCC
inactive: [1] -8.65% | [2] -30.1% | [3] -19.8% | [4] 4.2% | [5] -10.3% | [6] -7.55%

O=C(O)C1=C(c2ccccc2)C=C(c2ccccc2)C1
inactive: [1] 0% | [2] 0.2% | [3] 12.8% | [4] -33% | [5] 48% | [6] 28.9%

NCCNC(=O)Cc1cccs1
inactive: [1] 1.5% | [2] -8.5% | [3] -12.4% | [4] -21.6% | [5] 4.45% | [6] -0.8%

CC(=O)Nc1c(C)cc(S(=O)(=O)O)cc1C
inactive: [1] 6.25% | [2] -0.1% | [3] -8.65% | [4] -58.7% | [5] 28.6% | [6] -18.5%

O=CC1CCCc2ccccc21 (stereo not drawn)
inactive: [1] 17.1% | [2] -20.5% | [3] -0.7% | [4] -5.7% | [5] 3.9% | [6] 5.6%

C[N+]([O-])(CCO)Cc1ccccc1 (stereo not drawn)
inactive: [1] -1.45% | [2] -17.8% | [3] -6.1% | [4] 0.95% | [5] 4.75% | [6] -14.3%

CCC(O)C(O)(c1ccccc1)c1ccccc1 (stereo not drawn)
inactive: [1] 4.05% | [2] 8% | [3] -8.8% | [4] -2.75% | [5] -1.2% | [6] -6.7%

NC(C(F)(F)F)(C(F)(F)F)P(=O)(Cc1ccccc1)Cc1ccccc1
inactive: [1] -8.35% | [2] -47.4% | [3] -18.7% | [4] -13.8% | [5] -23.1% | [6] 7.85%

COc1ccc(COC(=O)Nc2ccc([N+](=O)[O-])cc2)cc1
inactive: [1] -38.2% | [2] -3.6% | [3] -28.1% | [4] -5.3% | [5] -18.5% | [6] -12.2%

CCCCCC(=O)NCCCOC
inactive: [1] -20% | [2] 10.8% | [3] -0.35% | [4] -46.4% | [5] -13.7% | [6] -8.9%

CSc1nc2ccc(N=Cc3ccccc3O)cc2s1
inactive: [1] -25.5% | [2] -8.25% | [3] -5.7% | [4] -12.6% | [5] 17.7% | [6] -13.4%

O=C/C(=C(/Br)I)c1ccccc1
inactive: [1] 5.25% | [2] 2.85% | [3] 24.9% | [4] 8.7% | [5] 8.7% | [6] -27.1%

O=[N+]([O-])c1ccc(CS(=O)(=O)O)cc1
inactive: [1] 6.25% | [2] -9.05% | [3] -6.4% | [4] -15.1% | [5] 8.8% | [6] -5.6%

CCC(=O)N(C)c1ccccc1
inactive: [1] 22.4% | [2] 6.3% | [3] 0.75% | [4] 12.2% | [5] -0.35% | [6] -23.4%

O=[N+]([O-])c1cc(S(=O)(=O)O)cc(S(=O)(=O)O)c1O
inactive: [1] 12.6% | [2] 2.6% | [3] 13.2% | [4] 19.6% | [5] 16.5% | [6] 18.1%

CCCC(CC)=C(c1ccc(OC(C)=O)cc1)c1ccc(OC(C)=O)cc1
inactive: [1] 44.4% | [2] 24.3% | [3] 51.5% | [4] 38.9% | [5] 31% | [6] 54.7%

OC1(C(O)(c2ccc(-c3ccccc3)cc2)c2ccc(-c3ccccc3)cc2)CCCCC1
inactive: [1] -11% | [2] -7.85% | [3] -34% | [4] -14.6% | [5] -26.4% | [6] -0.5%

CC1CC=[N+]([O-])C1(C)C (stereo not drawn)
inactive: [1] -6.6% | [2] -18.1% | [3] 14.2% | [4] -12.2% | [5] 16.7% | [6] -11.1%

O=C(NCCc1ccccc1)[C@H]1CCCC[C@@H]1CCO
inactive: [1] 19.4% | [2] 0.85% | [3] -31.9% | [4] 0.4% | [5] -39.8% | [6] -28.6%

CCOc1ccc(N=C(NC(=O)c2ccccc2)SC)cc1
inactive: [1] -5.9% | [2] -0.7% | [3] -0.15% | [4] 23.3% | [5] 10.1% | [6] 0.65%

CC(=O)OCc1ccnc2ccc(OC(C)=O)cc12
inactive: [1] 0.05% | [2] 15.4% | [3] -6.4% | [4] -8.75% | [5] -5.2% | [6] 2.75%

O=C(O)c1cccc(F)c1C(=O)O
inactive: [1] -4.5% | [2] -3.65% | [3] -1.5% | [4] -20.4% | [5] -2.95% | [6] 7.3%

Cc1[nH]nc(-c2ccon2)c1N
inactive: [1] -4.45% | [2] -3.3% | [3] -27.4% | [4] -20.5% | [5] 13.2% | [6] -6.6%

CC(C)(C)c1ccc(OS(=O)(=O)c2ccc(Cl)c(Cl)c2)cc1
inactive: [1] 0.4% | [2] 17.4% | [3] 0.35% | [4] 31.6% | [5] 6.8% | [6] -4.85%

COc1cc(C2C3=C(COC3=O)Oc3cc4c(cc32)OCO4)ccc1OC(C)=O (stereo not drawn)
inactive: [1] 20.7% | [2] 5.55% | [3] -13.8% | [4] 21.1% | [5] -4.35% | [6] -5.2%

CC(/C=C/c1ccccc1)=N\N=C(C)\C=C\c1ccccc1
inactive: [1] 0.45% | [2] -20.2% | [3] -31.4% | [4] 20.9% | [5] -37.8% | [6] -23.4%

Cc1ccccc1/C=N\NC(=O)CCCC(=O)N/N=C/c1ccccc1C
inactive: [1] -8.9% | [2] 2.5% | [3] -25.5% | [4] 8.7% | [5] 24.4% | [6] -9.4%

Cc1ccc(S(=O)(=O)NCC(=O)NCC(=O)Oc2ccc([N+](=O)[O-])cc2)cc1 (Tos-Gly-Gly-ONp)
inactive: [1] 52.7% | [2] 13% | [3] 42.2% | [4] 18.8% | [5] 2% | [6] 16%

O=CN1CCN(C=S)CC1
inactive: [1] -14% | [2] -10.2% | [3] -9.9% | [4] 3.75% | [5] 2.6% | [6] -15.4%

CCNS(=O)(=O)c1ccc2c(c1)nc(C)n2CC
inactive: [1] 16.4% | [2] -27.6% | [3] -3.5% | [4] 13.1% | [5] 23.6% | [6] 11.5%
